Potency and affinity values are given separately. Inconclusive results are not listed. Where a call stands in place of a potency, no number is given. Unmarked numbers belong to inactive results. The source made the active and inactive calls.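 The calls were made as follows: active = signal loss with fitted half-maximal concentration at or below twice the top valid tested dose in every test run; inconclusive = runs disagree, flat 30 to 70% signal loss, or poor fit; inactive = all runs flat, opposite direction, or potency beyond limit.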

The nature of this test: HEK293T cytotoxicity, dose response, cytotoxicity control for miR-122 modulator project, cell-based, inhibitor set, cherry-pick, set 2 (AID 720697). The following applies: HEK293T viability, CellTiter-Glo luminescence, 48 h; series mostly up to 26 µM.
`Cc1noc(C)c1NC(=O)Nc1ccc2c(c1)C(=O)N(C)[C@@H]1CC[C@H](CC(=O)N[C@H]3CCN(Cc4ccccc4)C3)O[C@H]1CO2`: the result was inactive.

`CN1C(=O)c2cc(NC(=O)Cc3ccccc3)ccc2OC[C@@H]2O[C@@H](CC(=O)NCc3ccc(Cl)cc3)CC[C@H]21`: the outcome was inactive.

Turning to `COCCN(C[C@@H]1[C@H](c2ccccc2)[C@@H](CO)N1C(=O)C1CCC1)C(C)=O`, the molecule was classed as inactive.

With `COCCNC(=O)C[C@@H]1CC[C@@H]2[C@H](COc3ccc(NS(=O)(=O)c4ccc(Cl)cc4)cc3C(=O)N2C)O1`, the result was inactive.

For the molecule `CCN(C[C@H]1N[C@@H](CO)[C@@H]1c1ccc(C2=CCCC2)cc1)C(=O)c1cccnc1`, the result was inactive.

For the molecule `COc1cccc(-c2nc(NCCN3CCOCC3)c3ccccc3n2)c1O`, the molecule was classed as inactive.

In the case of `CC(C)c1ccc(NC(=O)C[C@H]2CC[C@H]3[C@@H](COc4ccc(NC(=O)Nc5ccc(F)c(F)c5)cc4C(=O)N3C)O2)cc1`, the outcome was inactive.

Consider `CN(C)CCNC(=O)C1CC(=O)N(c2ccc(F)c(Cl)c2)C1` (centres undefined), for which the outcome was inactive.

Consider `CCCC(=O)Nc1ccc2c(c1)C(=O)N(C)[C@@H]1CC[C@H](CC(=O)N3CCc4ccccc4C3)O[C@H]1CO2`, for which the result was inactive.

As to `Cc1cc(C)cc(Oc2ccc(NC(=O)C3CC=CCC3C(=O)O)cc2)c1` (centres undefined), the molecule was called inactive.

For `CN1C(=O)c2cc(NC(=O)c3cccc(F)c3)ccc2OC[C@@H]2O[C@@H](CC(=O)O)CC[C@@H]21`, the outcome was inactive.

Turning to `COc1ccc(-c2cc(C3CCN(c4ccc(C(C)=O)cc4[N+](=O)[O-])CC3)[nH]n2)cc1`, the call was inactive.

With `CNC[C@@H]1Oc2cc(C#CC3CCCCC3)ccc2S(=O)(=O)N([C@@H](C)CO)C[C@@H]1C`, the result was inactive.

Take `Cc1cc(C)cc(NC(=O)Nc2ccc3c(c2)C(=O)N(C)[C@@H]2CC[C@H](CC(=O)O)O[C@@H]2CO3)c1`: the molecule was classed as inactive.

Consider `CC(=O)Nc1ccc2c(c1)C(=O)N(C)[C@@H]1CC[C@@H](CC(=O)NCc3ccc(Cl)cc3)O[C@H]1CO2`, for which the call was inactive.

Regarding `Cc1cccc(NC(=O)Nc2ccc3c(c2)C(=O)N(C)[C@@H]2CC[C@H](CC(=O)NCc4ccccc4Cl)O[C@H]2CO3)c1`, the molecule was classed as inactive.

For the molecule `Cc1ccc(C(=O)n2nc(-c3ccccc3)nc2NCc2ccco2)cc1`, the molecule was called inactive.

As to `O=c1c2c3c(sc2nc2n1CCC2)CCCC3`, the molecule was classed as inactive.

With `COc1ccc(NC(=O)N(C)C[C@@H]2Oc3cc(C#CCC(C)C)ccc3S(=O)(=O)N([C@@H](C)CO)C[C@@H]2C)cc1`, the call was inactive.

As for `CC(=O)N=c1scc(-c2ccccc2)n1-c1cccc(O)c1`, the molecule was called inactive.

Consider `O=C(c1ccc(CNc2c(NC3CCCCC3)c(=O)c2=O)cc1)N1CCc2ccccc21`, for which the outcome was inactive.

On to `COC(=O)C[C@@H]1CC[C@@H]2[C@H](COc3ccc(NC(=O)c4cc(F)cc(F)c4)cc3C(=O)N2C)O1`, for which the call was inactive.

As to `COc1cccc(CNC(=O)C[C@H]2CC[C@@H]3[C@H](COc4ccc(NC(C)=O)cc4C(=O)N3C)O2)c1`, the molecule was called inactive.

As to `CCCNC(=O)N1[C@H](CO)[C@H](c2ccc(-c3ccccc3)cc2)[C@@H]1CNC(C)=O`, the molecule was called inactive.

In the case of `Cc1ccc(-c2ccc3c(c2)O[C@H](CN(C)C(=O)CC2CC2)[C@H](C)CN([C@H](C)CO)S3(=O)=O)cc1`, the molecule was called inactive.

Regarding `C[C@@H]1CN([C@H](C)CO)C(=O)c2cc(-c3cncnc3)cnc2O[C@H]1CN(C)Cc1ccc(Oc2ccccc2)cc1`, the outcome was inactive.

On to `C/C=C/c1ccc2c(c1)O[C@H](CN(C)C(=O)Nc1cccc(F)c1)[C@H](C)CN([C@@H](C)CO)S2(=O)=O`, for which the outcome was inactive.

On to `CO[C@@H]1CN(C)C(=O)c2ccc(NS(=O)(=O)c3ccc(C)cc3)cc2OC[C@@H](C)N(C(=O)NC(C)C)C[C@H]1C`, for which the result was inactive.

Consider `CCN(CC)CCNC(=O)c1ccc(NC(=O)c2cn(-c3ccc(F)cc3)nc2-c2cccc(OC)c2)cc1`, for which the activity change, negative = cytotoxicity was -17.7% [at 6 µM].

As to `CCCNC(=O)Nc1ccc2c(c1)C(=O)N(C)[C@H]1CC[C@H](CC(=O)NC3CCC3)O[C@H]1CO2`, the call was inactive.

On to `C/C=C/c1ccc([C@H]2[C@@H](CO)N[C@@H]2CN(CC(C)C)C(=O)c2ccccn2)cc1`, for which the outcome was inactive.

For `COC(=O)C[C@@H]1CC[C@H]2[C@@H](COc3ccc(NC(=O)c4ccc(F)c(F)c4)cc3C(=O)N2C)O1`, the outcome was inactive.

For the molecule `CC(=O)N1[C@H](CO)[C@@H](c2ccccc2)[C@H]1CN(C)C(=O)CN1CCOCC1`, the outcome was inactive.

For `COCC(=O)Nc1ccc2c(c1)C(=O)N(C)[C@@H]1CC[C@@H](CC(=O)NCc3ccc(OC)cc3)O[C@H]1CO2`, the outcome was inactive.

These data come from PubChem BioAssay AID720697 (Broad Institute, 2013).
